According to PubChem BioAssay AID1626 (SRMLSC, 2009):
Out of some 220,000 compounds screened, about 2,000 (0.91%) were called active. About 2% were inconclusive and are not listed. Cut-off read from the data, not from the text of the source: inconclusive = inhibition above about 80% without an active follow-up result; inactive = below that; test concentration not stated here. A selection follows. Entries with a potency or affinity are not part of this list.

Assay: M. tuberculosis H37Rv growth inhibitors, H37Rv strain (AID 1626);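 note: bacteria incubated seven days before Alamar blue readout; 0% = bacteria only wells and 100% = bacteria with antibiotic wells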
Details: active compounds read high, concentration not given here

SMILES | inhibition
CCOc1ccc(CCNC(=O)Cn2cccc2C(=O)c2ccccc2C)cc1OCC | 4.18% (inactive)
Cc1c(-c2n[nH]c(=S)n2-c2ccc(Br)cc2)nnn1-c1ccc(Cl)cc1 | 4.27% (inactive)
CCOC(CNc1c([N+](=O)[O-])c(=O)n(C)c(=O)n1C)OCC | 3.27% (inactive)
Cc1ccccc1NC(=O)OCc1cccnc1Sc1ccc(Cl)cc1 | 0.86% (inactive)
Cn1c(SCC(=O)O)nc2ccccc2c1=O | 3.07% (inactive)
CN1C(=O)C(=Cc2ccc(Sc3ccccc3)o2)C(=O)N(C)C1=O | 41% (inactive)
Cc1ccc(Sc2ccc(/C=C3/C(=O)NN(c4ccccc4)C3=O)o2)cc1 | 75.7% (inactive)
CCCCc1nnc(NC(=O)CN2C(=O)c3ccccc3C2=O)s1 | 0.96% (inactive)
CCOC(=O)COc1ccc(S(=O)(=O)N2CCN(c3ccc(F)cc3)CC2)cc1 | 8.22% (inactive)
CN1CCN(C(=O)/C(=C\c2cccc([N+](=O)[O-])c2)NC(=O)c2cccs2)CC1 | -3.33% (inactive)
O=C(NC1CCCCC1)C(c1ccc2ncccc2c1)N(Cc1ccccc1)C(=O)c1cccs1 (stereo not given) | 40.5% (inactive)
O=C(NC1CCCCC1)C(c1ccc2ncccc2c1)N(Cc1ccc2c(c1)OCO2)C(=O)c1cccs1 (stereo not given) | 8.94% (inactive)
O=C(NC1CCCCC1)C(c1ccc2ncccc2c1)N(Cc1ccco1)C(=O)c1ccc2c(c1)OCCO2 (stereo not given) | 13.5% (inactive)
COc1ccc(CN(C(=O)c2ccc3c(c2)OCCO3)C(C(=O)NC2CCCCC2)c2ccc3ncccc3c2)cc1 (stereo not given) | 67.9% (inactive)
Cn1c(SCC(=O)N/N=C/c2cccnc2)nnc1-c1ccccc1 | -5.36% (inactive)
Cc1ccc(C(=O)OCC(=O)NC(C)C)cc1S(=O)(=O)N1CCOCC1 | -1.79% (inactive)
CN(Cc1ccccc1)S(=O)(=O)c1ccc(NC(=S)NC(=O)C(C)(C)C)cc1 | 9.18% (inactive)
COc1cc(CN2CCCC(C(=O)c3ccc4c5c(cccc35)CC4)C2)cc(OC)c1O (stereo not given) | -1.67% (inactive)
CC(C)c1[nH]nc2c1C(c1ccco1)C(C#N)=C(N)O2 (stereo not given) | -5.64% (inactive)
O=C1CC(C(=O)O)C2(CCCC2)O1 (stereo not given) | 9.23% (inactive)

SMILES | inhibition
Cc1ccc(N(CC(=O)NC2CCCC2)C(=O)CCCC(=O)Nc2ccccn2)cc1C | 10% (inactive)
Clc1ccccc1Sc1ccc(-c2ccccn2)s1 | -5.02% (inactive)
COc1ccccc1Sc1nc(-c2ccccc2)ncc1OC | -2.36% (inactive)
COc1cnc(-c2ccccn2)nc1NC(C)C | 75.4% (inactive)
O=C(O)c1cnc(-c2ccccc2)nc1Sc1ccccc1Cl | 1.01% (inactive)
CC12CN3CC(C)(CN(C1)C3c1cccnc1)C2=O (stereo not given) | -0.26% (inactive)
O=C(NC(=S)NCCN1CCOCC1)c1ccccc1 | -16.1% (inactive)
CCOC(=O)C1CCCN(C(=O)c2ccc([N+](=O)[O-])c(C)c2)C1 (stereo not given) | -2.07% (inactive)
CCOC(=O)C1CCCN(c2cc(NCCCO)c([N+](=O)[O-])c3nonc23)C1 (stereo not given) | 1.76% (inactive)
Cc1n[nH]c(=O)n1-c1ccc(OCc2ccccc2)cc1 | -0.14% (inactive)
Cc1cc(-c2nnc(SCC(=O)c3ccc(F)cc3)o2)no1 | 3.52% (inactive)
CCN1CCN(c2nc(-c3ccccn3)nc3ccccc23)CC1 | -2.25% (inactive)
Fc1ccccc1-c1nc(N2CCCCC2)c2ccccc2n1 | 7.2% (inactive)
c1ccc2c(N3CCOCC3)nc(-c3ccncc3)nc2c1 | -3.11% (inactive)
CN1CCN(c2nc(-c3ccccn3)nc3ccccc23)CC1 | 10.9% (inactive)
c1ccc2c(N3CCCCCC3)nc(-c3ccncc3)nc2c1 | 37% (inactive)
c1cncc(-c2nc(N3CCOCC3)c3ccccc3n2)c1 | -2.03% (inactive)
CCn1cc(C(=O)N2CCN(c3ccc([N+](=O)[O-])cc3)CC2)c(=O)c2ccc(C)nc21 | 6.57% (inactive)
O=S(=O)(O)c1nc2ccccc2[nH]1 | -0.16% (inactive)
Cc1cc(=O)[nH]c(N/N=C/c2cc(C)n(-c3ccccc3)c2C)n1 | -2.65% (inactive)

SMILES | inhibition
S=C(Nc1ccc(Cl)cc1)NC1CC2CCCC(C1)N2C1CC1 (stereo not given) | -1.32% (inactive)
Cc1ccc(-n2c(C(C)n3nc(C)c([N+](=O)[O-])c3C)n[nH]c2=S)cc1 (stereo not given) | 3.01% (inactive)
Cc1ccc(C(=O)CSC2=NC(N)=C(C#N)C3(CCCCC3)C2C(N)=O)cc1 (stereo not given) | -12.2% (inactive)
FC(F)(F)c1nnc2ccc(N3CCCC3)nn12 | -2.32% (inactive)
Fc1c(F)c(C(F)(F)F)c(F)c(F)c1N1CCN(c2ccc3nnc(C(F)(F)F)n3n2)CC1 | 8.98% (inactive)
COc1ccc(NC(=O)COc2ncnc3ccccc23)cc1S(=O)(=O)N1CCOCC1 | -8.54% (inactive)
CCCc1[nH]n(-c2nc3ccccc3s2)c(=O)c1C=NCCCOC | -3.55% (inactive)
Cc1cc(Nc2ccccc2)n(-c2ccccc2)n1 | 1.16% (inactive)
COc1ccc(Nc2cc(C)nc(N3CCOCC3)n2)cc1 | 10.4% (inactive)
Cc1ccc(C)c(C(=O)Nc2cc(C)nn2-c2nc(C)cc(C)n2)c1 | 22% (inactive)
CNc1cc(C)nc(-n2nc(C)cc2C)n1 | 13% (inactive)
Cc1cc(Nc2ccccc2)n(-c2ccc(Br)cc2)n1 | -7.48% (inactive)
CC(=O)Nc1cc(C)nn1-c1nc(C)cc(C)n1 | 3.43% (inactive)
O=C(c1ccc(Cl)nc1)N1CCN(S(=O)(=O)c2ccc(Cl)cc2)CC1 | 5.1% (inactive)
Cc1ccc(/C=C(/C#N)C(=O)NC(C)c2ccccc2)o1 (stereo not given) | 5.5% (inactive)
CCCC(c1nnnn1C(C)(C)CC)N1CCN(C2CCCC2)CC1 (stereo not given) | 3.73% (inactive)
CC(=O)Nc1ccccc1C(=O)C(=O)Nc1ccc(C(=O)N2CCOCC2)cc1 | -0.85% (inactive)
Cc1ccc(C2C(C(=O)c3sc(C)nc3C)=C(O)C(=O)N2CCN(C)C)o1 (stereo not given) | -6.12% (inactive)
COc1ccc(S(=O)(=O)Nc2ccc(N3CCOCC3)cc2)cc1[N+](=O)[O-] | -1.81% (inactive)
COC(CNc1cc(=O)oc2ccccc12)OC | 3.54% (inactive)
